Screening results as filed in PubChem BioAssay.
Rows were chosen to be rich in hits. Some 2.4% of all compounds tested hit in one or more screens of this group.
Mito fusion yeast – mitochondrial division inhibition or fusion activation; Potency, µM (titrated, usually from 46.1 µM), for inactives: at the top dose growth rescue (activation), hits mostly activators; S. cerevisiae fusion-defective mutant growth rescue, CellTiterGlo 48 h; 320,000 compounds, 0.23% hits; further: % of control where 0% means no effect; nearly all actives have a fitted effect of over 45% in size
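S. cerevisiae fusion-defective temperature-sensitive mutants (e.g. fzo1-1, mgm1-5) grown 48 h at 37C in YPEG (ethanol/glycerol non-fermentable) medium with 23 nl compound per well; growth rescue read as CellTiterGlo luminescence.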
FUS yeast rescue – suppressors of FUS proteinopathy in yeast | S. cerevisiae FUS-expressing, growth rescue, OD600, 24 h | Potency, µM (series often up to 76.6 µM), actives largely listed as activators | 390,000 compounds, 0.24% hits | AID 1347120;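 further: plate controls were DMSO vehicle for no effect and reference control for full effect; nearly all actives have a fitted effect of over 55% in size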
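Absorbance at 600 nm, taken 24hr after compound addition, measured rescue of FUS-yeast growth at 30C. Induction used 2% galactose with seeding at OD 0.005. Controls: CP55940 from 92uM final, DMSO only.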
TDP43 rescue – inhibitors of TDP-43 toxicity in yeast; TDP-43 expressing yeast growth rescue, BacTiter-Glo, 24 h; Potency, µM (titrated, usually from 46.1 µM), for the others: at the highest dose growth rescue (activation), actives largely listed as activators; 410,000 compounds, 1.8% hits; AID 652104; further: % of control where 0% means no effect; nearly all actives have a fitted effect of over 50% in size
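Yeast expressing TDP-43 (pregrown in raffinose, seeded at OD600=0.02 in galactose medium) exposed to compounds 24 hr at 30 deg C. Growth read by BacTiter-Glo luminescence; rescue of toxicity appears as increased signal.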
Abeta yeast res – restores growth of yeast expressing A-beta42 peptide; AID 1347071; Potency, µM (doses to about 46.1 µM), usual class: activators; 410,000 compounds, 0.063% hits; yeast expressing A-beta42, growth rescue, OD600, 48 h; response scale: 0% DMSO, 100% iron-clioquinol control; further: nearly all actives have a fitted effect of over 55% in size
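Yeast growth medium received pinned compounds, then yeast cells expressing toxic A-beta were added; plates incubated at 30 C for 48 hr. Growth read as absorbance at 600 nm, normalized to DMSO and equimolar FeCl3 plus clioquinol controls.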
A-T KAP1 phos – potential ataxia-telangiectasia treatments restoring KAP-1 phosphorylation; F2112 A-T fibroblasts, KAP-1 phosphorylation AlphaLISA; neocarzinostatin DNA damage 30 min before lysis; Potency, µM (doses to about 57.5 µM), without a hit: top-dose activation, actives largely listed as activators; 320,000 compounds, 0.19% hits; further: % of control where 0% means no effect; nearly all actives have a fitted effect of over 45% in size
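ATM-like activity read as KAP-1 phosphorylation via AlphaLISA donor/acceptor antibody pairs after lysis and 6 hr at 25C. Cells were ATM-null patient fibroblasts (F2112, hTERT), dosed 60 min, then exposed to the DSB inducer NCS for 30 min.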
aSyn rescue – rescues yeast growth from alpha-synuclein toxicity. Yeast expressing alpha-synuclein, growth rescue, BacTiter-Glo, 24 h. 370,000 compounds, 0.14% hits. Potency, µM (top dose mostly 46.1 µM), inactives show at the highest dose growth rescue (activation), most hits filed as activators; further: % of control where 0% means no effect; nearly all actives have a fitted effect of over 65% in size
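Galactose-induced alpha-syn yeast (OD600=0.02, raffinose-pregrown) + pinned cpd, 24 hr, 30 deg C; growth by BacTiter-Glo luminescence. Growth restoration scores as activation.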
The depositor's hits bear a star; i = inactive; ? = inconclusive; · = no result shown; [ ] = dose if it differs, or a comment. The call rests on the fitted dose curve; in most records, active means well fitted curve in the direction sought with a large enough effect; inconclusive means small, poorly fitted or top-dose-only effect, or another doubt; inactive means no such curve, though single readings can be large; an effect the other way counts as inactive or inconclusive. Potency means the concentration at half of the fitted maximal effect.

SMILES	Mito fusion yeast	FUS yeast rescue	TDP43 rescue	Abeta yeast res	A-T KAP1 phos	aSyn rescue
O=C(CSc1nnc2ccc3ccccc3n12)Nc1ccccc1Cl	·	i	17.8µM*	i	·	·
CCCc1cc(=O)oc2cc(OCc3ccc(C(=O)O)cc3)ccc12	-105.7%	i	2.51µM*	i	13.2%	2.8%
COCCCN(C(C)=O)c1nc(-c2ccc(OC)cc2)cs1	2.4%	i	11.2µM*	i	15.7%	-6.1%
CCOc1ccc(CN(C(=O)c2nc(SC)ncc2Cl)C2CCS(=O)(=O)C2)cc1 (stereo not drawn)	·	i	23.2%	i	·	·
CCC(=O)N1N=C(c2cccs2)CC1c1ccc(C)cc1 (stereo not drawn)	9.4%	i	20µM*	i	0.0%	15.7%
COc1cccc(CNC(=O)c2sc3nc4n(c(=O)c3c2C)CCC4)c1	·	i	5.8%	i	·	·
C[C@]12CC[C@@H]3c4ccc(O)cc4CC[C@H]3[C@@H]1CC[C@@H]2OC(=O)CCC(=O)O	-9.4%	i	18.4%	i	-21.1%	-43.8%
O=C(Nc1cccc(Cl)c1)O[C@@H]1CC[C@@]23CCCN2C(=O)CCC[C@H]3C1	·	i	·	·	·	·
CCOC(=O)c1sc2nc3c(cc2c1N)COC(C)(CC)C3 (stereo not drawn)	3.5%	i	11.2µM*	i	13.2%	·
Cc1cc(Cl)ccc1NC(=O)C1CCCN1C(=O)c1cccs1 (stereo not drawn)	-0.1%	i	-6.7%	i	-6.0%	10.5%
O=S(=O)(NCCc1csc2nc(-c3ccccc3)nn12)c1cc(F)ccc1F	·	i	22.4µM*	?	·	·
Cc1nn(-c2ccccc2)c2sc(C(=O)NC3CCCCCCC3)cc12	·	i	·	·	·	·
Cc1cc(C)nc(NS(=O)(=O)c2ccc(NC(=O)c3cccs3)cc2)n1	3.3%	i	-18.4%	i	3.6%	1.0%
COc1ccc(CN2C(=O)c3cccnc3C2=O)cc1S(=O)(=O)N1CC(C)CC(C)C1 (stereo not drawn)	-1.8%	i	15.9%	i	-1.7%	-14.6%
CCCc1cc(=O)oc2cc(OCc3ccc(C(=O)O)o3)ccc12	5.8%	i	13.4%	i	-11.4%	1.6%
Cc1ccc(C2CC(c3cccs3)=NN2C(=O)CCl)cc1 (stereo not drawn)	-32.8%	i	12.6µM*	i	9.8%	0.6%
O=C(NC1CC(=O)N(c2ccc(Cl)cc2)C1)C1CCCCC1 (stereo not drawn)	·	i	15.0%	i	·	·
Cc1ccc(Nc2nc(N)nc(CSc3nc4ccccc4s3)n2)cc1	-7.8%	i	?	i	-1.5%	-27.1%
COc1ccc(C(=O)Nc2nnc(S(=O)(=O)N3CCN(c4ccc(F)cc4)CC3)s2)cc1	·	i	35.5%	i	·	·
O=C(O)C1C2C=CC(C2)C1C(=O)NCc1ccc(Cl)c(Cl)c1 (stereo not drawn)	8.0%	i	20µM*	i	-4.3%	0.5%
O=C(C(=Cc1ccc(F)cc1)C(=O)c1ccccc1)c1ccccc1	·	i	3.55µM*	i	·	?
CCCCNC(=O)c1[nH]c(C)c(C(C)=O)c1C	3.0%	i	-9.6%	i	-0.4%	3.9%
COc1ccccc1C(=O)NC(=O)Nc1cccc(Cl)c1	14.4%	i	15.0%	i	3.55µM*	-5.4%
COc1ccccc1NC(=O)Cn1nc(-c2ccc(Cl)cc2)c2ccccc2c1=O	14.1%	i	28.1%	i	-4.2%	15.3%
OCCCNc1nc(-c2ccc(Cl)cc2)nc2ccccc12	25.4%	i	8.9%	i	14.5%	-1.2%
Cc1ccc(CN=c2c([N+](=O)[O-])nn(-c3cccc(C)c3)n2O)cc1	0.4%	i	15.8µM*	i	-4.9%	3.1%
Nc1c(Cl)cc(C2=NCCn3nc4cc(C(F)(F)F)ccc4c32)cc1Cl	12.6µM*	?	?	i	7.2%	4.7%
O=C(c1ccc(Cl)c(Cl)c1)N1CCN(c2ccnc3cc(Cl)ccc23)CC1	·	i	·	·	·	·
